Assay [1] is described as follows: Cytotoxicity counterscreen for inhibitors of SARS-CoV-2 cell entry (AID 1645845; calls by dose curve; note: nearly all actives have a fitted effect of over 50% in size). In short, it runs like this:
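ATP-content luminescence (ATPLite 1step, 15 min RT) read after 48 h compound exposure of Expi293F cells stably expressing human ACE2; normalized to cells-only wells and media-only wells.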

The nature of assay [2]: Primary qHTS to identify inhibitors of SARS-CoV-2 cell entry (AID 1645846; calls by dose curve; note: nearly all actives have a fitted effect of over 45% in size). To be noted: activity change, negative = inhibition: at 57.1 µM (top of the series) unless noted. The gist of the method:
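Inhibition of spike-mediated entry was scored in human ACE2-transfected Expi293F cells. Particles were MLV-pseudotyped with Wuhan-Hu-1 S carrying a 19-aa C-terminal deletion; signal was luciferase after two days, scaled between spike PP and fusion-protein-free PP.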
In general terms: In qHTS, concentration-response curves come from the screen itself.

A further assay relates to CRL-7250. In words: qHTS assay to identify novel small-molecules to repurpose for Merkel cell carcinoma treatment (AID 1296009). Note: nearly all actives have a fitted effect of over 60% in size. The note with it: MCC and control cell lines, CellTiter-Glo viability, 72 h; series mostly up to 92 µM. The gist of the method:
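Cell viability measured by CellTiter-Glo following 72 hr compound treatment at 37 degree celsius, with NPC and MIPE libraries tested in 8- and 11-point concentration series.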

Assay [3] is described as follows: P-glycoprotein substrates identified in KB-8-5-11 adenocarcinoma cell line, qHTS therapeutic library screen (AID 1346987). Note: potency is the fitted concentration of half-maximal effect; nearly all actives have a fitted effect of over 65% in size. The gist of the method: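 In this qHTS, P-gp-rich KB-8-5-11 cells received library compounds across a concentration range. Viability was quantified by luminescence after 72 h at 37 degree C.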
Assay [4] relates to Zika virus NS2B-NS3 protease (unlinked complex). Nature of the assay: Primary screen GU Rhodamine qHTS for Zika virus inhibitors: Unlinked NS2B-NS3 protease assay (AID 1347159). Note: % is set by controls: 0 for no effect and ±100 for the full control effect; nearly all actives have a fitted effect of over 60% in size. In short, it runs like this:
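Unlinked NS2B/NS3, 25 nM; Rhod110 peptide, 1.5 microM; compounds, up to 114 microM. Reaction run 15 min at RT in 10 mM Tris-HCl pH 8.0, 0.01% Tween 20; kinetic fluorescence change fitted with a 4-parameter Hill model.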

Assay [5] concerns Zika virus NS2B-NS3 protease (linked construct). In words: Primary screen NINDS Rhodamine qHTS for Zika virus inhibitors (AID 1347160). Note: % is set by controls: 0 for no effect and ±100 for the full control effect; nearly all actives have a fitted effect of over 55% in size. The gist of the method: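 Single-chain NS2B-NS3 protease, 25 nM, pH 8.0; compounds preincubated 15 min. Activity: Rhodamine110 release from 1.5 microM substrate over 15 min, room temperature, data fitted to 4-parameter Hill.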
In assay [6] the target is Cytochrome P450 2D6 (Homo sapiens) (UniProt P10635). Nature of the assay: Cytochrome P450 family 2 subfamily D member 6 (CYP2D6) small molecule antagonists: luciferase biochemical (cell-free) qHTS assay (AID 1645840; active = well fitted curve in the direction sought with a large enough effect in the repeat runs; an effect the other way counts as inactive or inconclusive; note: potency is the fitted concentration of half-maximal effect; nearly all actives have a fitted effect of over 55% in size). In short, it runs like this: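 P450-Glo CYP2D6 system: proluciferin substrate converted by enzyme to luciferin, read by luminescence proportional to activity. Enzyme-substrate mix with compound 10 min at room temperature, then NADPH regeneration 1 h before detection reagent.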

In assay [7] the target is Glutathione peroxidase 1 (Homo sapiens) (UniProt P07203). In words: Primary qHTS Assay for Inhibitors of Recombinant Selenoprotein Glutathione Peroxidase 1 (GPX1) (AID 1845191). Note: % is set by controls: 0 for no effect and ±100 for the full control effect; nearly all actives have a fitted effect of over 65% in size. In short, it runs like this: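 NADPH consumption tracked by fluorescence at 340/450 nm between t=0 and t=15 min, room temperature. Final mix: 10 nM GPX1, 100 nM glutathione reductase, 1 mM GSH, 0.5 mM NADPH, 0.5 mM cumene hydroperoxide, 0.01% BSA; 30 min compound–enzyme preincubation.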

The target in assay [8] is Phospholipid hydroperoxide glutathione peroxidase GPX4 (Homo sapiens) (UniProt P36969). In words: Primary qHTS Assay for Inhibitors of Recombinant Selenoprotein Glutathione Peroxidase 4 (GPX4) (AID 1845192). Note: % is set by controls: 0 for no effect and ±100 for the full control effect; nearly all actives have a fitted effect of over 65% in size. In short, it runs like this: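 NADPH consumption followed by fluorescence at 340/450 nm, t=0 and after 15 min at room temperature. Reaction started with cumene hydroperoxide (0.5 mM final) after 30 min compound–GPX4 preincubation; final 200 nM GPX4, 100 nM GR, 1 mM GSH, 0.5 mM NADPH.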

Assay [9] addresses Luciferin 4-monooxygenase (Photinus pyralis) (UniProt P08659). Nature of the assay: Primary firefly luciferase (FLuc) qHTS assay for identification of artifact compounds. (AID 1845220).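 Note: plate controls were DMSO vehicle for no effect and no enzyme for full effect; nearly all actives have a fitted effect of over 60% in size.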 To be noted: outcome: dose series up to 54.1 µM unless noted. In short, it runs like this: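 Cell-free, 1536-well qHTS. Buffer pH 7.6 with 0.01% Tween-20 and 0.05% BSA; 10 uM D-luciferin, 10 uM ATP; 10 nM P. pyralis luciferase; luminescence after 5 min.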

Assay [10] is described as follows: Primary fluorescence-based thiol-reactive (MSTI) qHTS assay for identification of artifact compounds. (AID 1845221).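 Note: thiol-reactive compounds lower the probe fluorescence signal; nearly all actives have a fitted effect of over 65% in size.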 In short, it runs like this:
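In PBS pH 7.4 with 2% DMSO, each compound met 4 uM MSTI for one hour at ambient temperature, shielded from light, before fluorescence detection.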

The subject of assay [11] is Nanoluciferase (engineered Oplophorus gracilirostris luciferase). In words: Primary Nanoluciferase (NLuc) qHTS assay for identification of artifact compounds. (AID 1845222).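 Note: 0% = DMSO and -100% = no enzyme.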 The gist of the method: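 Compounds are pinned into diluted (1:55) conditioned medium of NLuc-expressing S16 cells and held 15 min at room temperature protected from light. Nano-Glo substrate follows, and luminescence is read 5 min later.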

In another assay the test system is C33A. In words: Primary qHTS to identify gynecologic anti-cancer compounds using libraries of approved drugs and bioactive compounds (AID 1345084). Note: % is set by controls: 0 for no effect and ±100 for the full control effect; nearly all actives have a fitted effect of over 55% in size. The note with it: Gynecologic cancer cell panel viability, ATPlite luminescence, 48 h; series mostly up to 57.5 µM. In short, it runs like this:
(§1)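 Five-concentration response, 48 h; readout is ATP-driven luciferase luminescence.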

The next assay concerns CAOV3. The description is as above. The note with it: Gynecologic cancer cell panel viability, ATPlite luminescence, 48 h; series mostly up to 57.5 µM. In short, it runs like this:
as §1
In general terms: In ATP-based viability assays light output follows the ATP content of the culture.

A further assay deals with CASKI. The assay is described as above. To be noted: Gynecologic cancer cell panel viability, ATPlite luminescence, 48 h; series mostly up to 57.5 µM. In short, it runs like this:
as §1

The next assay relates to Es-2. Described as above. To be noted: Gynecologic cancer cell panel viability, ATPlite luminescence, 48 h; series mostly up to 57.5 µM. The gist of the method:
as §1

The test system of a further assay is HeLa. The description is as above. To be noted: Gynecologic cancer cell panel viability, ATPlite luminescence, 48 h; series mostly up to 57.5 µM. In short, it runs like this: as §1
Another assay deals with Hek293T. The assay is described as above. The note with it: Gynecologic cancer cell panel viability, ATPlite luminescence, 48 h, control line for the selectivity index; series mostly up to 57.5 µM. The gist of the method:
as §1

Another assay relates to JEG-3. Described as above. The note with it: Gynecologic cancer cell panel viability, ATPlite luminescence, 48 h; series mostly up to 57.5 µM. The gist of the method:
as §1

For the next assay, the system named is OV90. The description is as above. The note with it: Gynecologic cancer cell panel viability, ATPlite luminescence, 48 h; series mostly up to 57.5 µM. The gist of the method: as §1
Another assay relates to PA-1. The description is as above. The note with it: Gynecologic cancer cell panel viability, ATPlite luminescence, 48 h; series mostly up to 57.5 µM. The gist of the method: as §1
Another assay has as its system Tov-21-G. Described as above. The note with it: Gynecologic cancer cell panel viability, ATPlite luminescence, 48 h; series mostly up to 57.5 µM. The gist of the method: as §1
The subject of the next assay is Tov112D. The assay is described as above. The note with it: Gynecologic cancer cell panel viability, ATPlite luminescence, 48 h; series mostly up to 57.5 µM. In short, it runs like this: as §1

SMILES strings stand for the structures. Records with an inconclusive call do not appear. Activity calls are given as the source filed them. Unless noted, calls come from the whole dose curve; as a rule, active = well fitted curve in the direction sought with a large enough effect; inconclusive = small, poorly fitted or top-dose-only effect, or another doubt; inactive = no such curve, though single readings can be large; an effect the other way counts as inactive or inconclusive.

Chain of Phospholipid hydroperoxide glutathione peroxidase GPX4 (Homo sapiens) (P36969 whole entry, looked up): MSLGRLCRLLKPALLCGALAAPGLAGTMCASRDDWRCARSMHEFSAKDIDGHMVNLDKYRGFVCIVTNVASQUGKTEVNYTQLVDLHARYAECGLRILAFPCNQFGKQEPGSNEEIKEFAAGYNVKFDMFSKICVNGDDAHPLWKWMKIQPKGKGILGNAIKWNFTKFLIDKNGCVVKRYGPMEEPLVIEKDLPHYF
Chain of Cytochrome P450 2D6 (Homo sapiens) (P10635 whole entry, looked up): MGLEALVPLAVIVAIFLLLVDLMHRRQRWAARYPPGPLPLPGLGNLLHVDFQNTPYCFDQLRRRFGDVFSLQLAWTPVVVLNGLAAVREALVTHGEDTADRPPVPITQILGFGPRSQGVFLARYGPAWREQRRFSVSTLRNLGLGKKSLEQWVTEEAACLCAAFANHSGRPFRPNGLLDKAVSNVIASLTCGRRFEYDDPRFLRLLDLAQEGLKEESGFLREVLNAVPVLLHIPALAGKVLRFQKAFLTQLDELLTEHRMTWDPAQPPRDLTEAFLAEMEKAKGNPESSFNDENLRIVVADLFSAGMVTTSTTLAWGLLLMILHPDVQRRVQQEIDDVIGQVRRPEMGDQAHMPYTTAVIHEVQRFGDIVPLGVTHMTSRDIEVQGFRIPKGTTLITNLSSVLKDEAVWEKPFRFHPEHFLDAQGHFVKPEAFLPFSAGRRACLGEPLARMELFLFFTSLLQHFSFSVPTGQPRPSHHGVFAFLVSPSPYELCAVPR
Chain of Glutathione peroxidase 1 (Homo sapiens) (P07203 whole entry, looked up): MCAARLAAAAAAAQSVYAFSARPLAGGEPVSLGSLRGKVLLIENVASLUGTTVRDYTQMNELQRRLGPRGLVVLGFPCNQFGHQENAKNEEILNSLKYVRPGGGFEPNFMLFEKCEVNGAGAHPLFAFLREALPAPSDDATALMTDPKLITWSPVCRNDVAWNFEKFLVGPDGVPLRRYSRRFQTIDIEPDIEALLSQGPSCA

On to `CCCCOc1nc(N)c2c(n1)N(Cc1cccc(CN3CCCC3)c1)CC(=O)N2`, for which the Potency result (in assay [1]; with CRL-7250) was “inactive” in each case. The activity change, negative = inhibition in [2] is -22.5%.

As to `C[C@@H](CN1CCC(n2c(=O)[nH]c3cc(Br)ccc32)CC1)NC(=O)[C@@H]1C[C@H]1c1ccccc1`, the figures for the Potency in [3] and in assay [6] were 20.6 µM (active) and 13.5 µM (active), respectively. Moreover, the Potency entry in [4], in assay [5], in assay [7], in assay [8], in assay [10] and in assay [11] was “inactive” in each case. For the same compound, the Potency entry with C33A, in the assay with CAOV3, in the assay with CASKI, with Es-2, in the assay with HeLa and in the assay on Hek293T was “inactive” in each case. Also, the Potency result in the assay with JEG-3, in the assay with OV90, with PA-1, in the assay with Tov-21-G and in the assay with Tov112D was “inactive” in each case. Besides, in assay [9], the call was inactive.

For the compound `CCC(CC)CC1(C(=O)Nc2ccccc2SC(=O)C(C)C)CCCCC1`, the Potency entry (in assay [1]; in the assay with CRL-7250) was “inactive” throughout. Moreover, in assay [2], the activity change, negative = inhibition is -15.2%.

As for `CCNC1(C(N)=O)CCN(c2ncnc3c2nc(-c2ccccc2Cl)n3-c2ccc(Cl)cc2)CC1`, the Potency result (in assay [1]; in the assay on CRL-7250) was “inactive” in each case.

Take `CCS(=O)(=O)N1CCC([C@@H](C)n2c(C)c(C(=O)NCc3c(OC)cc(C)[nH]c3=O)c3ccccc32)CC1`: the Potency entry (in [2]; in the assay with CRL-7250) was “inactive” each time.

In the case of `NC1CCC(N[C@@H]2C[C@H]2c2ccccc2)CC1` (stereo not given in full), the Potency result (in assay [1]; in the assay with CRL-7250) was “inactive” in each case. Also, in assay [2], the activity change, negative = inhibition was -44.4%.

Regarding `COc1cc(S(C)(=O)=O)ccc1Nc1nc2ccc(-c3ccc(NC(=O)[C@H](C)c4ccc(F)cc4)cc3)cn2n1`, the Potency result (in assay [1]; with CRL-7250) was “inactive” throughout.

The values are drawn from PubChem BioAssay (NCATS).
